Only some compounds are listed: those with a hit (about 4.8% of all), similar ones and a draw of the others.
ATXN viability: Viability Counterscreen for Primary qHTS for Inhibitors of ATXN expression. 400,000 tested, 0.49% active. Potency, µM (top dose mostly 56.7 µM), hits mostly cytotoxic. S2 cells (HEK-293 line with an ATXN2-luciferase reporter) viability, CellTiter-Fluor protease fluorescence, 24 h; note: nearly all actives have a fitted effect of over 40% in size
IL1B secr inh: qHTS for Inhibitors of Inflammasome Signaling: IL-1-beta AlphaLISA Primary Screen; THP-1 LPS/ATP IL-1B secretion, AlphaLISA, 16 h; active compounds read low; activity change, % at 57.5 µM; 360,000 tested, 4.7% active; AID 743279, 2014; in the data active = activity change below about -50%; inconclusive = mostly about -30% to -49%
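Secreted IL-1B measured by AlphaLISA bead assay after 16 h compound exposure of THP-1 cells; compounds (final up to 57.5 uM) added 1 h before LPS (250 ng/mL) and ATP (1.25 mM) stimulation; lower signal means less secretion.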
USP2a block: qHTS Assay for Inhibitors of Ubiquitin-specific Protease USP2a Using CHOP2 as the Reporter; USP2 core, Ub-CHOP2 coupled fluorogenic reporter, 485/531; AID 463254, 2010; Ubiquitin carboxyl-terminal hydrolase 2 (Homo sapiens), O75604; Potency, µM (titrated, usually from 38.3 µM), usual class: inhibitors; 330,000 tested, 0.01% active
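Cell-free coupled assay: 10nM USP2 core preincubated 30min RT with compound in Tris-HCl pH 8.0/CaCl2/CHAPS buffer, then 25nM Ub-CHOP2 and 25nM reporter substrate; fluorescence (Ex 485/Em 531) read after 60min RT, normalized to NEM inhibition, concentration-response curves fitted.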
USP1-UAF1 inh: Inhibitors of USP1/UAF1: Primary Screen | recombinant USP1/UAF1, Ub-Rhodamine cleavage fluorescence | Ubiquitin carboxyl-terminal hydrolase 1 (Homo sapiens), O94782 | Potency, µM (top dose mostly 57.1 µM), actives largely listed as inhibitors | 390,000 tested, 0.23% active; note: nearly all actives have a fitted effect of over 60% in size
Target sequence (O94782 whole entry, looked up): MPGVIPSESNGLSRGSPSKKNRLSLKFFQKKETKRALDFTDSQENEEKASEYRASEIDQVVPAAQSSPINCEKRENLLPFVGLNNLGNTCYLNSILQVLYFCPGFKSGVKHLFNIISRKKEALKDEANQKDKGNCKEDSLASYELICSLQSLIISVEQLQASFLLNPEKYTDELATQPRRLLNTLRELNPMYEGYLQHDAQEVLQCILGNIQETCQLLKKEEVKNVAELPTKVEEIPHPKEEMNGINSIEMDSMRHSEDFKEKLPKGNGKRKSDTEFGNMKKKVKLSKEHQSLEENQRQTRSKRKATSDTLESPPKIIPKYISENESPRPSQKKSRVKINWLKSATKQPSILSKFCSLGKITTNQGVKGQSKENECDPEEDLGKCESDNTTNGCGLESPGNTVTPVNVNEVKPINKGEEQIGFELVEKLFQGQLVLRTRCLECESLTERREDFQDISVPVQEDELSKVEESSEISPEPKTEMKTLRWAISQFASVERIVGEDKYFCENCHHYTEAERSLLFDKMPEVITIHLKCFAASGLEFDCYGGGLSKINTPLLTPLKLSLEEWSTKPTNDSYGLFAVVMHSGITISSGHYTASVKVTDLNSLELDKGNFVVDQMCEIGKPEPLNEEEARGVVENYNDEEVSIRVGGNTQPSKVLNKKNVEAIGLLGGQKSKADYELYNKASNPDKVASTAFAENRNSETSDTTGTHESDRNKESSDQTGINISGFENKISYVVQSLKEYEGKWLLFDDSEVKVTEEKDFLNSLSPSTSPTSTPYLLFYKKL
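1 nM enzyme complex + cpd, 15 min RT; start with Ub-Rho 150nM final; kinetic fluorescence ex 480/em 540, 6 reads q60 s. Buffer 50mM HEPES pH 7.8, 0.5mM EDTA, 0.1 mg/ml BSA, 1mM TCEP, 0.01% Tween-20.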
ATXN2 expr inh: Primary qHTS for Inhibitors of ATXN expression. AID 1745845, 2022. HEK-293 ATXN2-luciferase reporter, luminescence, 24 h. 360,000 tested, 0.72% active. Potency, µM (top dose mostly 57 µM), actives largely listed as inhibitors; note: nearly all actives have a fitted effect of over 55% in size
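ATXN2-luciferase reporter cells (luciferase flanked by upstream and downstream ATXN2 gene portions) were treated 24 h at 37 °C with compounds at up to 57 uM. SteadyGlo luminescence gave expression; GF-AFC fluorescence gave viability.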
Numbers stand for hits; 0 = inactive; ? = inconclusive; - = no result shown; ! = a repeat was not active; [ ] = remark or other dose. Unless noted, calls come from the whole dose curve; as a rule, active = well fitted curve in the direction sought with a large enough effect; inconclusive = small, poorly fitted or top-dose-only effect, or another doubt; inactive = no such curve, though single readings can be large; an effect the other way counts as inactive or inconclusive.

SMILES	ATXN viability	IL1B secr inh	USP2a block	USP1-UAF1 inh	ATXN2 expr inh
O=C(Nc1ccc(F)cc1)[C@@H](c1ccccc1)N1Cc2ccccc2C1=O	?	-	-	0	0
O=C(Cc1c(O)c2ccccc2oc1=O)c1ccc(F)cc1	?	0	0	0	0
O=c1[nH]c(O)c(N=Nc2cc([N+](=O)[O-])ccc2O)c(=O)[nH]1	9.5µM	0	0	?	0
C=C(C=O)CC1CC(O)[C@]2(C)OC3C[C@@H]4OC5C[C@]6(C)O[C@]7(C)CCC8OC9C[C@]%10(C)OC(/C(C)=C\CO)C(O)CC%10OC9CC(C)C8OC7CC6O[C@]5(C)C/C=C\C4OC3CC2O1 (some centres undefined)	0	0	0	?	0
O=C(C1CC(c2ccc(F)cc2)=NO1)N1CCC2(CC1)OCCO2 (centres undefined)	0	0	0	0	0
C[C@H](CO)N1C[C@H](C)[C@H](CN(C)S(=O)(=O)c2ccc(Cl)cc2)OCc2ccccc2-c2c(n(C)c3ccccc23)C1=O	?	0	-	0	?
O=C(C1CC(c2ccc(Cl)c(Cl)c2)=NO1)N1CCC2(CC1)OCCO2 (centres undefined)	0	-71	0	0	0
CCOC(=O)[C@]12Cc3c(cc(OC)c(OC)c3OC)[C@H]1N(C1CCCCC1)C(=O)c1ccccc12	8.9µM	-113	-	-	6.3µM
Nc1ccc(Cl)cc1C(=O)c1ccccc1F	0	-	-	-	0
C[C@H]1CCC/C=C/C2C[C@H](O)CC2[C@H](O)/C=C/C(=O)O1 (some centres undefined)	?	-64	0	0	?
CCOc1ccc(C=C2C(=O)NC(=S)NC2=O)cc1OCC	0	0	-	0	0
O=C(Oc1ccc([N+](=O)[O-])cc1)N1CCC(C(O)(c2ccc3c(c2)OCO3)c2ccc3c(c2)OCO3)CC1	-	-	-	-	0
COc1ccc(-n2c(/C=C/c3ccc(O)c(O)c3)nc3ccccc3c2=O)cc1	-	?	0	0	-
NS(=O)(=O)c1ccc(N=Cc2c(O)n(C3CCCCC3)c(=O)n(C3CCCCC3)c2=O)cc1	-	-100	0	0	?
CN1CCC(N(C)c2ncnc3ccc(Br)cc23)CC1	0	0	0	0	0
CCN1CCN(c2cc(N3CCCC3)c([N+](=O)[O-])cc2F)CC1	0	0	0	0	0
COC(=O)C1=C(c2ccc(Cl)c(C(F)(F)F)c2)C[C@@H]2CC[C@H]1N2C(=O)NCc1ccco1	?	-65	0	0	0
O=S(=O)(NC1CN2CCC1CC2)c1ccc(Cl)cc1 (centres undefined)	0	0	0	0	0
Cc1cccc(C)c1NC(=O)CN1CCCC1=O	0	-	-	-	0
CN1CCN(CCOC2c3ccccc3CSc3ccc(Cl)cc32)CC1 (centres undefined)	?	-87	0	0	0
Cn1cccc1/C=C1\C(=O)NC(=O)N(Cc2ccco2)C1=O	0	0	0	0	0
CCOC(=O)[C@]12Cc3cc(Cl)ccc3[C@H]1N(C1CCCCC1)C(=O)c1cc(OC)ccc12	2µM	-110	-	-	2.2µM
Cc1cccc2nc(-c3ccccc3)c(-c3ccc(CN4CCC(n5c(=O)[nH]c6ccccc65)CC4)cc3)nc12	?	-51	-	-	0
Cc1nc2c(=O)n(C)c(=O)nc-2n(C)n1	7.1µM	-100	0	0.032µM	3.5µM
CCc1ccc(-c2nn(Cc3ccccc3)cc2C=O)cc1	0	-59	0	0	0
SMILES	ATXN viability	IL1B secr inh	USP2a block	USP1-UAF1 inh	ATXN2 expr inh
CC(C)CNC(=O)c1c(N)n(Cc2ccco2)c2nc3ccccc3nc12	-	-73	0	0	?
CO[C@H]1CCC(O[C@H]2C[C@H]([C@]3(C)CC[C@]4(C[C@H](O)[C@@H](C)[C@@H]([C@@H](C)C=C(C)C(=O)[C@H](C)C[C@H](C)C(=O)O)O4)O3)O[C@]3(O[C@@H]([C@H]4O[C@@](O)(CO)[C@H](C)C[C@H]4C)C[C@H]3C)[C@H]2C)O[C@H]1C (some centres undefined)	-	-	-	-	3.1µM
CN(C)c1ccc(C=C2C(=O)NC(=O)NC2=O)cc1	0	0	-	0	0
COc1ccc(OC(=O)N2C/C(=C/c3ccccc3)C(=O)/C(=C\c3ccccc3)C2)cc1	32µM	-87	-	0	?
O=C1NC(=O)N(Cc2ccccc2)C(=O)/C1=C\C=C\c1ccco1	0	-212	0	0	-
CN(C)CC(C(=O)Cc1ccccc1)c1ccccc1 (centres undefined)	-	-96	-	0	?
CC(C)c1ccc(Cc2cn3cc(-c4cc5ccccc5oc4=O)nc3s2)cc1	?	-	-	?	0
O=C(COc1ccc(Cl)cc1)N(c1ccc(Cl)cc1)C1CN2CCC1CC2 (centres undefined)	?	-95	0	0	0
CC1=CC2OC3CC4OC(=O)C=CC=CC(=O)OCCC(C)C(O)C(=O)OCC2(CC1)C4(C)C31CO1 (centres undefined)	0.084µM	-103	-	0	?
Cc1ccc(-c2nc(N(C)C3CCN(C)CC3)c3ccccc3n2)cc1	?	-90	0	0	20µM
CC(C)(C)OC(=O)NCc1ccc(CNC(=O)c2[nH]cnc2C(=O)Nc2ccccc2F)cc1	?	0	-	0	?
N#Cc1ccc2nc(-c3ccc(CN4CCC(n5c(=O)[nH]c6ccccc65)CC4)cc3)c(-c3ccccc3)nc2c1	?	-66	-	-	?
COc1ccc(Nc2c(-c3cc(Br)ccc3O)nc3ncccn23)cc1OC	?	-	-	0	0
Cc1cccc(C)c1-n1nnnc1C(c1cccc2ccccc12)N1CCC(n2c(=O)[nH]c3ccccc32)CC1 (centres undefined)	0	0	-	-	0
COc1ccc(-n2nnnc2C(c2cc3ccccc3o2)N2CCC(n3c(=O)[nH]c4ccccc43)CC2)cc1 (centres undefined)	7.9µM	0	-	-	7.9µM
CN1C(=O)/C(=C\c2ccc(N3CCCCCC3)cc2)C(=O)NC1=S	0	0	0	0	-
C[C@@H]1CNC(=O)c2c(C(=O)Nc3cccc(Cl)c3)ncn21	?	?	-	0	0
c1ccc2c(c1)OCC(C1=NCCN1)O2 (centres undefined)	13µM!	-79	0	0	?
COc1ccccc1N1CCN(C(=O)CCCn2c(=S)[nH]c3ccccc3c2=O)CC1	?	0	-	0	-
COc1ccc(CNCCc2c[nH]c3ccccc23)c(OC)c1OC	0	-58	0	0	0
CN1C(=O)c2ccccc2Sc2ccc(NC(=O)c3ccc(C(F)(F)F)cc3)cc21	?	-	-	0	?
Cn1cc(C2=C(c3cn(C4CCN(Cc5ccccn5)CC4)c4ccccc34)C(=O)NC2=O)c2ccccc21	0	-	-	-	?
CC(C)(C)c1ccc(O)cc1	0	-	-	-	0
O=c1[nH]c2ccccc2n1C1CCN(C(c2nnnn2Cc2ccccc2)C2CC2)CC1 (centres undefined)	?	0	-	-	?
CCOc1ccc(Cl)cc1CNCCc1ccc(F)cc1	?	-57	0	0	0
C[C@H]1CNC(=O)c2c(C(=O)Nc3ccc(CNC(=O)OC(C)(C)C)cc3)ncn21	?	0	-	0	?
CC(C(=O)c1ccccc1)N(C)C (centres undefined)	0	-	-	-	0

Screening data as filed in PubChem.
